These results are taken from PubChem BioAssay.

Assay [1] in a line: antimalarial activity against Dd2 strain (AID 2302;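 active means growth inhibition above 50% at the single 2 µM test dose, taken to imply half-maximal potency below 2 µM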;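 further: 0% = DMSO untreated growth and 100% = chloroquine plus artemisinin killed control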). The settings on record: P. falciparum Dd2 in RBCs, LDH growth readout, 72 h; at 2 µM; stronger effect = higher value.
Assay [2] in a line: human hepatoma cell viability loss – ATP luminescence, cytotoxicity control for P. falciparum antimalarial project, primary screen (AID 2303;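 active means inhibition above 50%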;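 further: 0% = DMSO wells and 100% = digitonin-killed cells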). The settings on record: HepG2 viability, 24-48 h, at 10 µM, stronger effect = higher value.
Assay [3] deals with L-lactate dehydrogenase (Plasmodium falciparum (isolate CDC / Honduras)) (UniProt Q27743). The assay can be described thus: PfLDH activity inhibition – cell lysate, 3D7 strain, counter-screen for P. falciparum growth inhibition project (AID 2304).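 Further: 0% = vehicle and 100% = reference inhibitor.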 The settings on record: P. falciparum 3D7 crude extract, LDH APAD/NBT absorbance; at 2 µM; stronger effect = higher value.
A short description of assay [4]: inhibition of 3D7 malaria parasite growth – strain 3D7 (AID 2306).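 Further: 0% = DMSO wells and 100% = chloroquine plus artemisinin control wells.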 The settings on record: P. falciparum 3D7 erythrocytic growth, LDH absorbance, 72 h; at 2 µM; stronger effect = higher value.
Assay [5] addresses Calcium-dependent protein kinase 1 (Plasmodium falciparum (isolate 3D7)) (UniProt P62344). Kind of assay: PfCDPK1 kinase inhibitors, biochemical, TCAMS library (AID 1159585; cut-off not given, nearly all actives have IC50 up to about 0.98 µM;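 further: inhibitors leave more ATP so luminescence rises with inhibition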). Particulars: recombinant PfCDPK1, Kinase-Glo ATP depletion luminescence.
The target in assay [6] is Plasmodium falciparum protein kinase 6 (PK6, PF3D7_1337100) (UniProt Q8IDW1). The assay can be described thus: PfPK6 kinase inhibitors, biochemical, TCAMS library (AID 1159586). The settings on record: recombinant PfPK6, Kinase-Glo ATP depletion luminescence.
Assay [7] addresses Protein kinase 7 (PK7), Plasmodium falciparum 3D7 (PF3D7_0213400) (UniProt Q7YTF7). Kind of assay: inhibition of Plasmodium PK7 catalytic activity – biochemical, TCAMS antimalarial set, Kinase-Glo luminescence (AID 1159587). The settings on record: recombinant PfPK7, Kinase-Glo ATP depletion luminescence.
Assay [8] deals with Calcium-dependent protein kinase 4 (Plasmodium falciparum (isolate 3D7)) (UniProt Q8IBS5). Kind of assay: PfCDPK4 kinase inhibitors, biochemical, TCAMS library (AID 1159588; cut-off not given, nearly all actives have IC50 up to about 0.91 µM). Particulars: recombinant PfCDPK4, Kinase-Glo ATP depletion luminescence.

A number with no mark means an inactive call. For part of these data: Entries with a potency or affinity are not part of this list. Activity calls are given as the source filed them. Unless noted, how the calls were made is not given here.

Calcium-dependent protein kinase 4 (Plasmodium falciparum (isolate 3D7)), sequence (Q8IBS5 whole entry, looked up): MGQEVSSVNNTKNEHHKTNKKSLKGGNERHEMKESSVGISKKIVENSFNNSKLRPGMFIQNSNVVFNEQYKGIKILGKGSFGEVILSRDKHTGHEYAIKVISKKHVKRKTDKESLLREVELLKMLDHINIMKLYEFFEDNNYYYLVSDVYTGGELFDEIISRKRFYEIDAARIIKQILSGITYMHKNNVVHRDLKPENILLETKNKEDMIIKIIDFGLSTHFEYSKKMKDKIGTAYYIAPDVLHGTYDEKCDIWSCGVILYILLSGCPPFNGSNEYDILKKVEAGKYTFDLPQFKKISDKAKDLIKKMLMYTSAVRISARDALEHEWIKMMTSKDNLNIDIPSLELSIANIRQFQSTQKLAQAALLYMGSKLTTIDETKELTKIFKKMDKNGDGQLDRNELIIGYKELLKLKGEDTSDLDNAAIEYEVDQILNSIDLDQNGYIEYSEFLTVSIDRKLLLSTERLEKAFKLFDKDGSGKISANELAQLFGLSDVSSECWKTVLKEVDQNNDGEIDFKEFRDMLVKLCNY
Calcium-dependent protein kinase 1 (Plasmodium falciparum (isolate 3D7)), sequence (P62344 whole entry, looked up): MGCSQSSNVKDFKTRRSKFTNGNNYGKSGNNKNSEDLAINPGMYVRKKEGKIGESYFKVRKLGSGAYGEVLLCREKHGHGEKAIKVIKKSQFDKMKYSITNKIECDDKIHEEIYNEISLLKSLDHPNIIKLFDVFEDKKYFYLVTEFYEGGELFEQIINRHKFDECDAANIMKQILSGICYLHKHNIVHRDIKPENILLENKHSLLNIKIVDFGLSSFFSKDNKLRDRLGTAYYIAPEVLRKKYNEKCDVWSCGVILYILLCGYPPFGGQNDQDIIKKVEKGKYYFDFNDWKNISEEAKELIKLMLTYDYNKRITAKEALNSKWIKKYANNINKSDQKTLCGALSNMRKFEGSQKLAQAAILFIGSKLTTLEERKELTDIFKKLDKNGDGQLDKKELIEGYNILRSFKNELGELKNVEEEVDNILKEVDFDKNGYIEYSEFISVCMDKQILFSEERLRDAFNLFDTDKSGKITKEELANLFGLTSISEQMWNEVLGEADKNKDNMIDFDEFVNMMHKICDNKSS
Protein kinase 7 (PK7), Plasmodium falciparum 3D7 (PF3D7_0213400), sequence (Q7YTF7 1-343): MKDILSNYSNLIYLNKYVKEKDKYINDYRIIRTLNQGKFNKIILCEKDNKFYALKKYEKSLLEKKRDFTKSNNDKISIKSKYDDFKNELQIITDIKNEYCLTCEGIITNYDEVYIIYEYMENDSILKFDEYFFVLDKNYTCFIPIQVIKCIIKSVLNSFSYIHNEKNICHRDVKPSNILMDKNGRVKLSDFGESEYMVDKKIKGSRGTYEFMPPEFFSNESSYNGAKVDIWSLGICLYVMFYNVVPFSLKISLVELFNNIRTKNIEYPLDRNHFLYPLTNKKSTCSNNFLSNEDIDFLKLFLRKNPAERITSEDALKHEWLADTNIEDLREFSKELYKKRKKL
Plasmodium falciparum protein kinase 6 (PK6, PF3D7_1337100), sequence (Q8IDW1 1-305): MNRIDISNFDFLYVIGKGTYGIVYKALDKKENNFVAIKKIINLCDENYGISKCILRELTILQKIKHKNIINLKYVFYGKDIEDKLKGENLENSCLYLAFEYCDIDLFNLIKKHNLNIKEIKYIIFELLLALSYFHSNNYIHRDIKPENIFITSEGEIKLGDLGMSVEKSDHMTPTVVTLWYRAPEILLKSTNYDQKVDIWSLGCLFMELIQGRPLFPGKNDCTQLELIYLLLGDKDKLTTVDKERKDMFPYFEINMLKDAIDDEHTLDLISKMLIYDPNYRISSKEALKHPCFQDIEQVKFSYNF
L-lactate dehydrogenase (Plasmodium falciparum (isolate CDC / Honduras)), sequence (Q27743 whole entry, looked up): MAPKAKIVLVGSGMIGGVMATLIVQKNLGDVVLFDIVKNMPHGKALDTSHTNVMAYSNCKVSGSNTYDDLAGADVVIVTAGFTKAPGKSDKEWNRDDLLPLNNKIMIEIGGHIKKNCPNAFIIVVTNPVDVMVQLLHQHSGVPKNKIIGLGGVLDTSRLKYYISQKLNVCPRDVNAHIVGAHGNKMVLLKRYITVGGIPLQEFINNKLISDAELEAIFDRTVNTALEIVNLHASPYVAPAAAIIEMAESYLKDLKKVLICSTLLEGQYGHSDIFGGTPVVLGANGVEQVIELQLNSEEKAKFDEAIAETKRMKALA

Regarding `COc1ccc(Cl)cc1NC(=O)C(C)Nc1ccc(-c2ccccc2)cc1` (centres undefined), the growth inhibition was 89% (active) in assay [1] and 91% (active) in assay [4]. Besides, the inhibition in assay [2] and in assay [3] was -1% throughout. For the same compound, the result in assay [5], in assay [6], in assay [7] and in assay [8] was inactive.
With `c1ccc(CNCCn2c(-c3ccc4c(c3)CCO4)nc3c(N4CCCC4)cccc32)cc1`, the growth inhibition in assay [1] was 85% (active); in assay [4] it was 82% (active). For the same compound, the inhibition was 9% in assay [2] and -4% in assay [3]. Besides, the result in assay [5], in assay [6], in assay [7] and in assay [8] was inactive.
As for `Cc1cc2nc(-c3ccc(/C=C/C(=O)NCCc4ccccc4)cc3)[nH]c2cc1C`, the growth inhibition in assay [1] is 13%; in assay [4], 98% (active). For the same compound, the inhibition in assay [2] was 3%; in assay [3], 1%. Besides, the result in assay [5], in assay [6], in assay [7] and in assay [8] was inactive.
